In PubChem BioAssay AID1220 (Sanford-Burnham Center for Chemical Genomics, 2008) one finds inhibition data, which are given here for 94 molecules.

Screen size: about 190,000 compounds; about 1,300 (0.68%) were called active. No stated cut-off is given here; in the data, active means inhibition above about 50%; inactive means the rest. The sample as a whole holds a higher share of actives than the screen did.

The target of the experiment is Mannose-6-phosphate isomerase (Homo sapiens) (UniProt P34949). Put plainly: human PMI inhibitors, high substrate, primary screen, biochemical, fluorescence intensity, high mannose 6-phosphate (AID 1220). The note with it: recombinant PMI enzyme, coupled fluorescence intensity; at 20 µM; active compounds read high.
Mannose-6-phosphate isomerase (Homo sapiens), sequence (P34949 whole entry, looked up): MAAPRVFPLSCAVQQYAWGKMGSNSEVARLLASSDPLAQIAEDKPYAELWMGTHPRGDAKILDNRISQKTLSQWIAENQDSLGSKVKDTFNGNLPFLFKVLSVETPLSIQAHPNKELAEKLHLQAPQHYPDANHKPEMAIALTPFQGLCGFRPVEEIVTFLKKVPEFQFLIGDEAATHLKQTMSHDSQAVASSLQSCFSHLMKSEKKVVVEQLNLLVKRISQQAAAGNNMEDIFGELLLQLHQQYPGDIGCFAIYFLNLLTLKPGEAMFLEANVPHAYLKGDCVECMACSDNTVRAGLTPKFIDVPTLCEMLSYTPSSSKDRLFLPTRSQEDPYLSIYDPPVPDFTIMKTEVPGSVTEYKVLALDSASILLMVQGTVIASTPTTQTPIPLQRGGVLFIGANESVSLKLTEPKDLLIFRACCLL
For orientation: inhibition means the relative decrease from the control value, in per cent. Regarding `CCOc1cccc(C=Nc2cc(C)cc(C)c2O)c1O`, the inhibition was 7% (inactive).

On to `CCCCN=C1C([N+](=O)[O-])=CC=C2C1=NC1(CCCCC1)N2O`, for which the inhibition is 53% (active).

For the molecule `CCNc1ccc(C(=O)OCC)cc1NC(=O)c1cccc(S(=O)(=O)N2CCOCC2)c1`, the inhibition is 8.8% (inactive).

For `O=C(Nc1ccc(Cl)cn1)c1ccc(-c2cc(Cl)ccc2Cl)o1`, the inhibition is -2.7% (inactive).

For `O=C(CCCN1C(=O)c2ccccc2C1=O)Nc1c2c(nc3c1CCC3)CCC2`, the inhibition was -20.1% (inactive).

As to `O=C(OCC(=O)N1CCN(C(=O)c2ccco2)CC1)c1cc(-c2cccc(Br)c2)nc2ccccc12`, the inhibition was 9.6% (inactive).

As for `CN1/C(=C/c2cc[n+](C)c3ccccc23)C=Cc2ccccc21`, the inhibition was 58% (active).

As to `COc1ccc(CCN2C(=O)CC(NCc3ccc4c(c3)OCO4)C2=O)cc1OC` (centres undefined), the inhibition is 51% (active).

As for `COc1ccc(N2CCN(C(=O)c3cccc(F)c3)CC2)c([N+](=O)[O-])c1`, the inhibition was 11.8% (inactive).

Regarding `Cc1c(Cc2ccccc2)c(=O)oc2cc(O)cc(O)c12`, the inhibition is 58.5% (active).

Regarding `O=C(NCc1ccccc1)C1=C[C@@H](c2csc3ccccc23)C[C@@H](OCc2ccc(CO)cc2)O1`, the inhibition is 44.5% (inactive).

As for `COCCOC(=O)/C(=C/c1ccc(OC(=O)c2ccccc2)cc1)C(C)=O`, the inhibition is 0.4% (inactive).

For the molecule `CCOC(=O)c1ccc(NC(=S)NC2CCCC2)cc1`, the inhibition is -1.3% (inactive).

Regarding `COc1ccc(N2CCN(/C(=N\S(=O)(=O)c3ccc(C)cc3)Nc3nc(C)cc(C)n3)CC2)cc1`, the inhibition was -1.1% (inactive).

In the case of `C/C(CC(=O)N1CCN(C=O)CC1)=N\NC(=O)c1ccc(Cl)cc1`, the inhibition is 3.6% (inactive).

`CC(C)CN(C(=O)CN1CCN(c2ccc(F)cc2)CC1)c1c(N)n(CC(C)C)c(=O)[nH]c1=O`: the inhibition was -8.7% (inactive).

In the case of `Oc1ccc(N=Cc2ccc(-c3cccs3)s2)cc1`, the inhibition was 55.3% (active).

Turning to `COCCn1c(N)c(C(=O)NCc2cccs2)c2nc3ccccc3nc21`, the inhibition was 62.5% (active).

Turning to `CCn1c(=O)cc(SCC(=O)N2CCN(C)CC2)c2ccccc21`, the inhibition was -10.8% (inactive).

As for `FC(F)(F)c1cccc(NC(=S)NC(c2ccccc2)c2ccccc2)c1`, the inhibition was -5.4% (inactive).

Take `Cc1ccc(C)c(-n2[nH]c3c4c(ccc3c2=O)C(=O)c2ccccc2C4=O)c1`: the inhibition was 58% (active).

As to `CCCCc1nnc(NC(=O)C(C)Sc2nc(N)cc(=O)[nH]2)s1` (centres undefined), the inhibition is 0.4% (inactive).

In the case of `COc1ccc(Cl)cc1-n1c(C)ccc1C`, the inhibition is -6.6% (inactive).

Take `O=C(O)CCN1C(=O)/C(=C/c2ccc(-c3nc4ccccc4s3)o2)SC1=S`: the inhibition is 54.7% (active).

With `CCOC(=O)c1cc2c(ccn2C)n1Cc1ccc(C#N)cc1`, the inhibition was 35.1% (inactive).

In the case of `Cc1cc2nc(-c3ccc(SCC(=O)Nc4nccs4)nc3)[nH]c2cc1C`, the inhibition was -0.3% (inactive).

For `COCCN1CC(=O)N(c2cccc(C)c2C)C(c2ccc(Cl)cc2)C1=O` (centres undefined), the inhibition is -1.2% (inactive).

`CCN1C(=O)c2cccc3c(S(=O)(=O)NCc4ccco4)ccc1c23`: the inhibition is 63% (active).

For the molecule `O=C1C(Cl)=C(NCC2CCCO2)C(=O)N1c1ccccc1` (centres undefined), the inhibition is 2.7% (inactive).

Regarding `O=C(Nc1cccc(NC(=O)C2CCCO2)c1)c1ccco1` (centres undefined), the inhibition is 13.7% (inactive).

Regarding `CC1=CC(C)(C)N(C(=O)CCl)c2cc(C)ccc21`, the inhibition was -1.9% (inactive).

On to `CO/N=C/CC(=O)c1cnc(-c2ccc(Cl)cc2)s1`, for which the inhibition was 53.8% (active).

As to `O=C(O)Cc1ccc(NC(=O)c2cnccn2)cc1`, the inhibition was -9.7% (inactive).

For the molecule `O=[N+]([O-])c1cc(CN2CCN(c3ccccc3)CC2)c(O)c2ncccc12`, the inhibition was 35.7% (inactive).

Regarding `CCC(=O)Nc1ccc(NC(=S)NC(=O)Cc2ccccc2)cc1`, the inhibition is 6% (inactive).

With `C[C@]12CC[C@@H]3c4ccc(O)cc4CC[C@H]3[C@@H]1CC[C@@H]2O`, the inhibition is -6.7% (inactive).

As for `COc1ccc(CNC(=S)Nc2cccc(C)c2)cc1`, the inhibition is 7.5% (inactive).

`CSc1ccc(C#N)cc1NC(=O)c1ccccc1C`: the inhibition is -2.5% (inactive).

Turning to `CCOc1cccc(OCCOc2ccc(C(=O)c3ccccc3)cc2)c1`, the inhibition was 10.2% (inactive).

On to `Cc1occc1C(=O)NNC(=S)NCc1ccc(Cl)cc1`, for which the inhibition is -4.2% (inactive).

As to `Nc1nc2c(Cl)ccc(Cl)c2s1`, the inhibition is 8% (inactive).

In the case of `CC(C)CC[n+]1ccn(C2=C([O-])c3ccccc3C(=O)/C2=N\S(=O)(=O)c2ccccc2)c1`, the inhibition is 47% (inactive).

Take `CC(C)(C)c1nnc(N/N=C/c2ccccc2O)n(N)c1=O`: the inhibition is -27.3% (inactive).

Turning to `Cc1ccc(S(=O)(=O)Nc2ccc3c(c2)nc(CN2CCCC2)n3C)cc1`, the inhibition was -2.1% (inactive).

On to `COC(=O)COc1c(Cl)cc(Cl)c2ccc(C)nc12`, for which the inhibition is 10.1% (inactive).

Turning to `Cc1cccc(C(C)C)c1NC(=O)C1CN(S(=O)(=O)c2ccccc2)CCN1S(=O)(=O)c1ccccc1` (centres undefined), the inhibition is 1.2% (inactive).

In the case of `COc1ccc(NCc2nnc(SCC(=O)Nc3ccc(OC)cc3)n2C)cc1`, the inhibition was -0.9% (inactive).

In the case of `COc1ccc(S(=O)(=O)Nc2cc(Sc3ncn[nH]3)c(O)c3ccccc23)cc1`, the inhibition is 72.4% (active).

On to `Nc1c(C(=O)NCC2CCCO2)c2nc3ccccc3nc2n1-c1ccccc1` (centres undefined), for which the inhibition is 60.3% (active).

As to `O=C(Nc1nc(-c2cccs2)cs1)c1ccco1`, the inhibition is 12.4% (inactive).

Turning to `Cc1cc(NC(=O)COc2cccc3cccnc23)no1`, the inhibition is 51.1% (active).

Regarding `COc1ccc([N+](=O)[O-])cc1COc1cc(C)cc2oc(=O)cc(-c3ccccc3)c12`, the inhibition was 58% (active).

Turning to `COc1ccc(/C=N/NS(C)(=O)=O)c(OC)c1`, the inhibition was 8.2% (inactive).

As for `CCN(CC)c1ccc(/C=N/N2CCOCC2)cc1`, the inhibition is 14.3% (inactive).

`CCOc1cc(NC(=S)NC)c(OCC)cc1NC(=O)c1ccco1`: the inhibition was 49.7% (inactive).

For the molecule `COc1ccc2nc(NC(=O)Nc3ccccc3)sc2c1`, the inhibition was 15.5% (inactive).

As for `COc1ccc(/C=C2\SC(=O)N(CCC(=O)Nc3ccc(S(=O)(=O)Nc4nccs4)cc3)C2=O)cc1`, the inhibition was 8.6% (inactive).

Turning to `COc1ccc(N2C(C(C)=O)=NN(c3ccccc3)C2c2cccs2)cc1` (centres undefined), the inhibition is 10.7% (inactive).

In the case of `C=CCn1c(NC(=O)c2ccco2)c(S(=O)(=O)c2ccccc2)c2nc3ccccc3nc21`, the inhibition was 34.3% (inactive).

In the case of `Cn1cc(C=O)c2ccccc21`, the inhibition is 8.2% (inactive).

Take `COc1ccc(C2CC(=O)N3CN(c4ccccc4F)CSC3=C2C#N)cc1OC` (centres undefined): the inhibition was -0.4% (inactive).

On to `CN(C)S(=O)(=O)c1cccc(NC(=S)NC2CCCCC2)c1`, for which the inhibition was -2.3% (inactive).

Consider `Cc1ccc(CC2CC(=O)N(c3ccncc3)C2=O)cc1` (centres undefined), for which the inhibition was 1.2% (inactive).

With `Oc1ccc2ccccc2c1CN1CCN(c2ccccc2F)CC1`, the inhibition is 29.8% (inactive).

Regarding `COc1cc(C(=O)O/N=C2\CCCc3c2ccc(OC)c3[N+](=O)[O-])cc(OC)c1OC`, the inhibition is 13.8% (inactive).

Take `CC1CCCC(C)N1C(=O)CSc1nc2ccccc2s1` (centres undefined): the inhibition was 0.3% (inactive).

As for `Fc1ccc(Nc2cccc3nccnc23)cc1`, the inhibition is 26.2% (inactive).

For `Cc1ccc(C)n1-c1ccc(N(C)C)cc1`, the inhibition was 66.1% (active).

Regarding `O=C(O)CCCCCNS(=O)(=O)c1cccc2c1C(=O)c1ccccc1C2=O`, the inhibition was 31.4% (inactive).

Take `CN(C)C(=O)C[n+]1cccc(/C=N/O)c1`: the inhibition was -5.5% (inactive).

On to `COC(=O)/C=C1/N/C(=N\c2nc(C)cc(C)n2)N(c2ccccc2)C1=O`, for which the inhibition was 13.3% (inactive).

As for `CCOC(=O)N1CCC(N2Cc3cccc(C(=O)Nc4ccc(F)cc4)c3C2=O)CC1`, the inhibition is -3.9% (inactive).

Regarding `Cc1ccc(NS(=O)(=O)c2ccc(Br)s2)nc1`, the inhibition was 66.2% (active).

As to `COn1c(C)c(C(C)=O)c2c3nonc3ccc21`, the inhibition was 58% (active).

As to `CCOC(=O)N1CCC(N(CCN(C)C)C(=S)Nc2cccc(Cl)c2)CC1`, the inhibition was 10.6% (inactive).

Consider `Cc1cc(=O)oc2cc(OCC(O)CN3CCN(c4ccc(F)cc4)CC3)ccc12` (centres undefined), for which the inhibition is 7.1% (inactive).

With `CCOc1ccc(-c2nc(C#N)c(NCC(C)C)o2)cc1`, the inhibition is -0.5% (inactive).

With `Cc1ccc(-n2[nH]c3c4c(ccc3c2=O)C(=O)c2ccccc2C4=O)cc1`, the inhibition was 13.1% (inactive).

`O=[N+]([O-])c1cc(-c2ncccn2)cs1`: the inhibition is -6.6% (inactive).

Turning to `O=C(O)c1ccc(NS(=O)(=O)c2ccc3c(c2)C(=O)c2ccccc2C3=O)cc1`, the inhibition is 2.7% (inactive).

For `CCOC(=O)C(Cc1c(F)cccc1Cl)c1ccno1` (centres undefined), the inhibition was -11.3% (inactive).

Regarding `CCN(C(=O)COC(=O)c1ccc2[nH]c3c(c2c1)CCCC3)C1CCS(=O)(=O)C1` (centres undefined), the inhibition was -6% (inactive).

Take `COCCNC(=O)CN1CCN(Cc2cccc(Cl)c2)C1=O`: the inhibition was 10.3% (inactive).

On to `O=C(Cc1c(O)c2ccccc2[nH]c1=O)NC1CCCCCC1`, for which the inhibition was 5.7% (inactive).

Regarding `Cc1ccc(C)c(S(=O)(=O)Nc2ccccc2C(=O)Nc2cc(C)on2)c1`, the inhibition is 8.8% (inactive).

As for `O=C(Cc1ccc(Cl)cc1)NCCS(=O)c1ccc(Cl)cc1` (centres undefined), the inhibition is 8% (inactive).

As for `Cc1ccc(NC(=O)Nc2cccn(Cc3c(F)cccc3Cl)c2=O)cc1`, the inhibition is 55.7% (active).

For the molecule `CCOc1ccc(NC(=O)c2ccc(-n3cccn3)nc2)cc1`, the inhibition was 2.9% (inactive).

With `COc1cccc(C=Nc2cc(C)cc(C)c2)c1O`, the inhibition was 17.1% (inactive).

In the case of `O=C(Cn1c2c(sc1=O)C1c3ccccc3OCC1CS2)Nc1ccc(Cl)cc1` (centres undefined), the inhibition was 8.7% (inactive).

Consider `Cn1c(SCC(=O)N/N=C/c2ccco2)nc2ccccc21`, for which the inhibition is 3.4% (inactive).

Consider `O=C(COc1ccc(Br)cc1)NCCO`, for which the inhibition was 8.7% (inactive).

Turning to `O=C(O)CNC(=O)CC1S/C(=N/N=C2/NC(=O)CS2)NC1=O` (centres undefined), the inhibition was 29.5% (inactive).

Turning to `CN(C(=O)c1c(Br)cnn1C)C12CC3CC(CC(C3)C1)C2`, the inhibition was -2.3% (inactive).
